Source: PubChem (National Center for Advancing Translational Sciences (NCATS))
D3 ag: agonists of human D3 dopamine receptor; D3R DiscoveRx beta-arrestin cells, luminescence, 90 min; max activation, %; hit rate 0.58% among 410,000; AID 652048; in the data active = max activation above about 30%; note: 0% is about no effect
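Agonist mode: compounds and dopamine controls were applied to plated cells for 90 min at 37 degrees C after an overnight attachment at 1500 cells/well. Luminescent read-out followed 30 - 60 minutes at room temperature with DiscoveRx detection reagent.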
DRD3 antagonist: blocks the human D3 dopamine receptor; P35462; D3R cells, DiscoveRx beta-arrestin luminescence, antagonist mode; stronger effect = lower value; max response, negative = inhibition, %; AID 652054; hit rate 2.5% among 360,000; in the data active = max response below about -50%; note: % is set by controls: 0 for no effect and ±100 for the full control effect
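Cells expressing the human receptor were seeded at 1500 cells/well, incubated overnight at 37 degrees C in 5% CO2, then exposed to library compounds with dopamine controls for 90 minutes at 37 degrees C before luminescent detection.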
D1 ag: human D1 receptor agonism | HEK293 T-REx D1 cells, calcium flux, agonist mode | activation, % at 2 µM | P21728 | hit rate 1% among 360,000; in the data active = activation above about 30%; note: 0% is about no effect
Target sequence (P21728 whole entry, looked up): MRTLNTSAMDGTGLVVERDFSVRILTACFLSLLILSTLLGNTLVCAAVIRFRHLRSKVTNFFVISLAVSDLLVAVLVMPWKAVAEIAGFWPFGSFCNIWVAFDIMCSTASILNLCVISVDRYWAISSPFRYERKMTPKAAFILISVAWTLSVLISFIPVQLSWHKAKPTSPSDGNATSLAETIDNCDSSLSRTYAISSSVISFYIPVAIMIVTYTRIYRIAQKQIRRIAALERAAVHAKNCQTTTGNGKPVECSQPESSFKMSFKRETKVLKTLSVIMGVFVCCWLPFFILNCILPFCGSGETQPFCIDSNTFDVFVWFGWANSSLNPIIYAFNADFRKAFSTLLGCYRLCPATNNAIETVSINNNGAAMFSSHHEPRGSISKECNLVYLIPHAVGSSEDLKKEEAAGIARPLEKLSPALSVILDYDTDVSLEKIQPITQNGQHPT
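Tetracycline-induced HEK293 TREx D1 cells, force-coupled to calcium signalling, were dye-loaded with a no-wash calcium kit. Compound was pin-added after a 10 s baseline. Fluorescence was read kinetically at 1 cycle/s for 180 s, with calcium rises flagged as agonism.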
D1 potentiator: enhances dopamine response at the human D1 receptor; P21728; HEK293 TREx D1 cells, calcium flux, dopamine EC20 potentiation; potentiation, % at 10 µM; hit rate 0.036% among 360,000; in the data active = potentiation above about 30%; note: 0% is about no effect
D1 antag: antagonists of human D1 dopamine receptor | activity change, negative = inhibition, % at 10 µM | hit rate 3.2% among 360,000 | HEK293 TREx D1 cells, calcium flux, dopamine EC80; stronger effect = lower value | P21728; in the data active = activity change below about -30%; note: % is set by controls: 0 for no effect and ±100 for the full control effect
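Using tetracycline-induced force-coupled D1 Hek293 cells and a calcium dye, signals were followed for 180 s after compound, then for 180 s after EC80 dopamine, to detect inhibitors.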
* marks the source's active call; other numbers are inactive results; ? = inconclusive; . = not tested or not shown. This is a sample that favours compounds with a hit; in the whole collection about 6% have one here.

SMILES	D3 ag	DRD3 antagonist	D1 ag	D1 potentiator	D1 antag
COc1ccccc1N1CCN(C(=O)Nc2ccc(F)c(Cl)c2)CC1	0.0	2.6	2.0	-2.9	-56.8*
CN1C(=O)C(C)(C)c2cc(S(=O)(=O)N3CCN(c4ccccc4)CC3)ccc21	-8.4	-9.9	3.7	-1.6	-39.8*
CC(=O)NCCNC(=O)C1Cc2c(-c3cccc(NC(C)=O)c3)ccnc2O1 (centres undefined)	4.3	-29.2	.	.	.
CC(=O)Nc1ccc(NC(=S)Nc2ccc(Br)cc2)cc1	3.6	8.2	7.6	-0.9	-5.6
O=C(NCc1cccc(F)c1)c1cccc(NC(=O)c2nsc3ccccc23)c1	5.7	.	5.3	-3.2	12.6
CCOc1cccc(-c2c(C(=O)N/N=C/c3ccc(Br)cc3)nnn2-c2nonc2N)c1	1.4	0.1	26.4	15.1	34.6
COC(=O)C1=NN(C(=O)c2ccc(C)cc2)C(O)(c2ccc(Cl)cc2)C1 (centres undefined)	-18.5	?	57.1*	-7.0	-2.5
Clc1ccc(Cl)c(OCCCCN2CCCCC2)c1	-18.0	-106.0*	-1.1	-0.9	-17.6
COc1ccc(C(=O)C(CCCCC(CN(C)C)C(=O)c2ccc(OC)cc2)CN(C)C)cc1 (centres undefined)	-13.3	?	24.3	-10.0	-39.6*
O=C(CSc1nnc(C2CC2)n1-c1ccccc1)NCCc1ccccc1	-3.0	-60.1*	5.4	-4.1	-6.6
CN1CCCN(CC(O)COCc2cccs2)CC1 (centres undefined)	10.5	5.0	3.2	-0.9	5.6
Cn1c(=O)c2cc(NC(=O)NCCc3ccccc3)ccc2n1Cc1cccc(C(F)(F)F)c1	5.0	37.6	.	.	.
Cc1ccc(C(=O)N2CCN(c3cccc(Cl)c3)CC2)cc1C	10.5	30.1	2.0	-1.0	-31.8*
COc1ccc(C(=O)NCCSCc2ccccc2Cl)cc1OC	-5.0	1.1	4.1	-1.4	-12.3
Cc1ccc(NC(=O)CSCC(=O)Nc2ccc(N3CCOCC3)cc2N2CCOCC2)cc1	1.3	19.7	4.2	2.0	1.6
CC(C)NC(=O)C(=O)Nc1cc2c3c(c1)C(C)C(=O)N3CCC2 (centres undefined)	5.4	-2.6	-0.9	-17.6	-2.2
O=C(NC1CCCCCCC1)c1cccc(Cl)c1	-6.2	2.0	1.6	-0.1	3.6
COc1ccccc1NC(=O)c1sc2nc3n(c(=O)c2c1C)N=C(c1cccc(Br)c1)CS3	-0.9	.	3.1	-2.7	-11.8
CCCCCOc1ccc(C(=O)NCC2(c3ccccc3)CCOCC2)cc1	-8.6	3.5	24.6	-7.2	-12.3
O=C(Nc1cccc(F)c1)NC1CCN(Cc2ccccc2)CC1	-9.9	-82.0*	10.4	-5.2	.
CN(C)c1ccc(-c2csc(C(C)(O)c3cccc(F)c3)n2)cc1 (centres undefined)	-18.7	-25.7	.	.	.
CN(Cc1nc(-c2ccccc2)no1)C(=O)c1ccc2c(c1)OCO2	-7.3	-50.2*	3.0	-0.8	10.1
Cc1ccc(C(=O)N2CCN3C(=O)c4ccccc4C23c2ccccc2)cc1 (centres undefined)	2.5	-8.1	2.3	-3.0	-37.9*
Cn1nnc2cc(NC(=O)NCc3ccc4c(c3)OCO4)ccc21	-20.1	-89.7*	8.4	-0.1	1.5
Cn1cc(CNCC2CCCO2)c(-c2ccc(Oc3ccccc3)cc2)n1 (centres undefined)	-10.5	-10.9	46.3*	-3.0	-22.5
SMILES	D3 ag	DRD3 antagonist	D1 ag	D1 potentiator	D1 antag
CCc1cc2c(cc3c(=O)n(CC(=O)NCCc4ccc(OC)cc4OC)nc(CC)n32)s1	9.5	.	-0.9	-3.9	9.8
COc1ccc2cc3cc(C(=O)NCCCN4CCc5ccccc5C4)sc3nc2c1	-11.4	-65.1*	0.8	-3.2	1.8
COCc1cc(C)nc(SCC(=O)NC2CCCCC2C)c1C#N (centres undefined)	5.3	13.8	4.8	3.1	10.6
CC(=O)Nc1ccc(S(=O)(=O)NCc2cn3c(C)csc3n2)cc1	-0.5	-68.9*	1.2	-0.3	-8.1
CCCCCCCCCCCCOC(=O)C[N+](C)(C)C	1.3	-16.9	43.5*	4.7	-34.6*
CCOC(=O)N1CCC(Nc2c(NCCCN3CCN(C4CCCCC4)CC3)c(=O)c2=O)CC1	-9.3	?	2.8	-7.3	-42.9*
COc1cccc(/C=C/C(=C2/C(=O)N(c3ccccc3)N=C2C)c2ccc(Br)cc2)c1OC	-5.7	3.9	0.3	-11.2	-84.8*
O=C(OCCN1C(=O)c2ccccc2C1=O)c1cc(S(=O)(=O)N2CCOCC2)ccc1F	-3.3	0.0	0.1	-6.3	-24.1
CCSc1ccc([C@@H]2[C@@H]3C(=O)N(CC)C(=O)[C@@H]3[C@]3(C(=O)OC)CCCN23)cc1	-1.3	-2.0	1.2	9.4	-4.5
CC(=O)Nc1nc(Cn2nnc(-c3ccc4c(c3)OCO4)n2)nc(N(C)C)n1	5.2	0.8	4.1	-3.2	8.6
Fc1ccc(-n2cc(-c3ccccc3)c3c(=S)nc[nH]c32)cc1	-3.9	-2.5	1.9	-13.8	-40.6*
Brc1cccc(OCCOCCn2ccnc2)c1	-3.2	-21.7	3.3	-1.2	-1.6
COc1ccc(C(=O)NC2CC3CCCC(C2)N3Cc2ccccc2)cc1OC (centres undefined)	-24.9	-94.0*	1.9	-2.4	-33.0*
COc1ccc(C(=O)NCCSCc2ccccc2)cc1OC	11.0	-51.1*	5.5	-0.9	-8.5
CCCNC(=O)c1ccc2c(=O)c(O)c(-c3cccc(Br)c3)[nH]c2c1	3.5	0.0	6.3	-8.3	-35.9*
CN1CCN(C(c2ccccc2)c2ccccc2)CC1	0.0	-80.3*	2.9	-1.4	17.4
Cc1ccc(S(=O)(=O)N2CCN(C(=O)CN3CCN(c4ccc(O)cc4)CC3)CC2)cc1	0.9	-15.9	.	.	.
COc1cccc(OC)c1OCCCCN1CCCCC1	-17.1	-14.3	6.0	2.5	-4.6
COc1ccc(CN2CCN(Cc3ccc(CO)o3)CC2CCO)cc1C (centres undefined)	2.3	10.1	4.6	0.8	3.4
O=c1[nH]c2ccccc2nc1/C=C(\O)c1cccs1	2.9	3.3	279.5*	5.5	-6.0
C=CCN(c1ccccc1)S(=O)(=O)c1cccc(C(=O)Nc2cccc(C)n2)c1	-7.6	-20.7	10.1	-2.2	-10.0
CC(=O)OCCNc1cc(SCc2ccco2)c2nonc2c1[N+](=O)[O-]	-1.4	?	-0.1	1.3	1.5
Cc1ccc(OCc2cc(=O)n3c4c(sc3n2)CCCC4)c(C)c1	-0.3	.	1.6	1.6	9.5
COc1ccc(CCNc2oc(-c3ccc(C)cc3)nc2C#N)cc1OC	3.8	-15.2	11.0	-6.5	52.0
